Assay results reported in PubChem BioAssay (Tox21).
Inconclusive results are not listed. Activity calls are given as the source filed them. Unless noted, calls follow the shape of the dose curve; as a rule, active = well fitted curve in the direction sought with a large enough effect in the repeat runs; inconclusive = weak or mixed curves; inactive = no such curve, though single readings can be large; an effect the other way counts as inactive or inconclusive.

Tests used:
[1] = qHTS assay to identify small molecule agonists of the RXR signaling pathway - cell viability counter screen (AID 1159529);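 also: HEK 293T cells carrying an RXR-alpha UAS beta-lactamase reporter; series mostly up to about 77 µM; nearly all actives have a fitted effect of over 50% in size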
Summary of the method: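 Same-well viability check after the LiveBLAzer FRET read: CellTiter-Glo added, luminescence measured after 30 min at room temperature. Reporter HEK 293T cells had been treated with compounds for 16 hr following a 5 hr preincubation.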

[2] = qHTS assay to identify small molecule antagonists of the retinoid acid receptor (RAR) signaling pathway - cell viability counter screen (AID 1159551); also: nearly all actives have a fitted effect of over 35% in size
Summary of the method: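 ATP-based viability, C3RL4 cells, 6 h at 37 C with 1 uM final retinol co-added after compound; luminescence read 30 min post CellTiter-Glo, RT.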

[3] = qHTS assay to identify small molecule antagonists of the estrogen related receptor (ERR) signaling pathway from Tox21 library - cell viability counter screen (AID 1224834); also: nearly all actives have a fitted effect of over 30% in size
Summary of the method: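 Compounds in DMSO were pinned onto ERR cells that had been incubated for 6 h, and the plates were held at 37 C for 17.5 h. CellTiter-Fluor reagent was then added and fluorescence was measured after 30 min.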

[4] = biological target: Luciferin 4-monooxygenase (Photinus pyralis) (UniProt P08659); assay: qHTS assay to identify small molecule inhibitors of firefly luciferase (AID 1224835); also: series mostly up to about 120 µM; nearly all actives have a fitted effect of over 25% in size
Luciferin 4-monooxygenase (Photinus pyralis), sequence (P08659 whole entry, looked up): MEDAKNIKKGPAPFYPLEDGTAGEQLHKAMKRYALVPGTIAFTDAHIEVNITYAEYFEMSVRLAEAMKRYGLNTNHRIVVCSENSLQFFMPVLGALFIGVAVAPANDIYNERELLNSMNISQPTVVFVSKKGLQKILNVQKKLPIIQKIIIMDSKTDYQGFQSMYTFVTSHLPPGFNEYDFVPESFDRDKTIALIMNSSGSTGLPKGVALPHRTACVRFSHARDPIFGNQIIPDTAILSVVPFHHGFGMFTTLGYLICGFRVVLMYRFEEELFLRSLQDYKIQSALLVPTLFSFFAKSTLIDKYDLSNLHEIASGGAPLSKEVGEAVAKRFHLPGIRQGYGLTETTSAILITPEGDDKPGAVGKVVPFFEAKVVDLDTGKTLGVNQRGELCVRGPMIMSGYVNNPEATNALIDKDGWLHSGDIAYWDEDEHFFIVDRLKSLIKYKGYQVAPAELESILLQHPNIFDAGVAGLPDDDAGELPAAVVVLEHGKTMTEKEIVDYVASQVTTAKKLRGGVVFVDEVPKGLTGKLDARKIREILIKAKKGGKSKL
Summary of the method: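 Quantitative HTS format; KM concentrations of both substrates. Purified P. pyralis FLuc activity quantified from luminescence images.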

[5] = qHTS assay to identify small molecule agonists of the constitutive androstane receptor (CAR) signaling pathway - cell viability counter screen (AID 1224836); also: series mostly up to about 92 µM; nearly all actives have a fitted effect of over 45% in size
Summary of the method: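 Compound titrations (15 concentrations) went onto HepG2-CYP2B6-hCAR cells 4 h after seeding, alongside PK11195 at a final 0.75 uM; a 23 h, 37 C/5% CO2 incubation preceded CellTiter-Fluor viability measurement.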

[6] = qHTS assay to identify small molecule antagonists of the constitutive androstane receptor (CAR) signaling pathway - cell viability counter screen (AID 1224837); also: series mostly up to about 92 µM; nearly all actives have a fitted effect of over 45% in size
Summary of the method: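 Cells are seeded, rested 4 hr at 37 C/5% CO2, dosed with compound (15-point series) and 50 nM CITCO, incubated a further 23 hr, and then CellTiter-Fluor reagent is added before fluorescence is read. The line is HepG2 with stable hCAR and CYP2B6-2.2kb.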

[7] = biological target: Nuclear receptor subfamily 1 group I member 3 (Homo sapiens) (UniProt Q14994); assay: qHTS assay to identify small molecule antagonists of the constitutive androstane receptor (CAR) signaling pathway (AID 1224838);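 also: HepG2 cells stably expressing hCAR with CYP2B6 luciferase reporter stimulated by CITCO; nearly all actives have a fitted effect of over 40% in size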
Nuclear receptor subfamily 1 group I member 3 (Homo sapiens), sequence (Q14994 whole entry, looked up): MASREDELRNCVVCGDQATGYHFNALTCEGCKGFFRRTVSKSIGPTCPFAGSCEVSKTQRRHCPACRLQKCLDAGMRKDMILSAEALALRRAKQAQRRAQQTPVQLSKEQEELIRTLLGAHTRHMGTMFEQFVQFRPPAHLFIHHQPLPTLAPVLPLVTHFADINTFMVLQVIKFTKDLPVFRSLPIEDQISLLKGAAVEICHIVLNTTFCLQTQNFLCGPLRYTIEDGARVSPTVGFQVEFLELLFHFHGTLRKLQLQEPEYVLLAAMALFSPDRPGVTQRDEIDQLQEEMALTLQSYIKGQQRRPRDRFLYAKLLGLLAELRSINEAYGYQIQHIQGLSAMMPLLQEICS
Summary of the method: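 Luminescence from a CYP2B6-2.2kb promoter reporter in hCAR-expressing HepG2 cells reflects CAR signaling. Cells received compounds at 15 concentrations and 50 nM CITCO (final), then incubated 24 h at 37 C/5% CO2.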

[8] = biological target: Nuclear receptor subfamily 1 group I member 3 (Homo sapiens) (UniProt Q14994); assay: qHTS assay to identify small molecule agonists of the constitutive androstane receptor (CAR) signaling pathway (AID 1224839);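 also: HepG2 cells stably carrying human CAR and a CYP2B6 luciferase reporter; series mostly up to about 92 µM; nearly all actives have a fitted effect of over 15% in size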
Summary of the method: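 In this screen, CAR-driven CYP2B6 promoter activity is measured by luminescence in HepG2-CYP2B6-hCAR cells after 24 h with test compounds and 0.75 uM PK11195 (final concentration).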

[9] = qHTS assay to identify small molecule antagonists of the estrogen related receptor signaling pathway with the pleiotropic PPARgamma coactivator (PGC) from Tox21 10K library - cell viability counter screen (AID 1224840; active = well fitted cell-killing curve with a large enough effect in the repeat runs, not every such curve was filed as active; also: nearly all actives have a fitted effect of over 40% in size)
Summary of the method: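 Cell viability is measured by CellTiter-Fluor fluorescence in PGC/ERR cells that receive compounds after a 6-hour attachment period and are then incubated 17.5 hours at 37 C.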

[10] = biological target: Thyrotropin receptor (Homo sapiens) (UniProt P16473); assay: qHTS assay to identify small molecule agonists of the thyroid stimulating hormone receptor (TSHR) signaling pathway (AID 1224843; calls by dose curve; also: nearly all actives have a fitted effect of over 45% in size)
Thyrotropin receptor (Homo sapiens), sequence (P16473 whole entry, looked up): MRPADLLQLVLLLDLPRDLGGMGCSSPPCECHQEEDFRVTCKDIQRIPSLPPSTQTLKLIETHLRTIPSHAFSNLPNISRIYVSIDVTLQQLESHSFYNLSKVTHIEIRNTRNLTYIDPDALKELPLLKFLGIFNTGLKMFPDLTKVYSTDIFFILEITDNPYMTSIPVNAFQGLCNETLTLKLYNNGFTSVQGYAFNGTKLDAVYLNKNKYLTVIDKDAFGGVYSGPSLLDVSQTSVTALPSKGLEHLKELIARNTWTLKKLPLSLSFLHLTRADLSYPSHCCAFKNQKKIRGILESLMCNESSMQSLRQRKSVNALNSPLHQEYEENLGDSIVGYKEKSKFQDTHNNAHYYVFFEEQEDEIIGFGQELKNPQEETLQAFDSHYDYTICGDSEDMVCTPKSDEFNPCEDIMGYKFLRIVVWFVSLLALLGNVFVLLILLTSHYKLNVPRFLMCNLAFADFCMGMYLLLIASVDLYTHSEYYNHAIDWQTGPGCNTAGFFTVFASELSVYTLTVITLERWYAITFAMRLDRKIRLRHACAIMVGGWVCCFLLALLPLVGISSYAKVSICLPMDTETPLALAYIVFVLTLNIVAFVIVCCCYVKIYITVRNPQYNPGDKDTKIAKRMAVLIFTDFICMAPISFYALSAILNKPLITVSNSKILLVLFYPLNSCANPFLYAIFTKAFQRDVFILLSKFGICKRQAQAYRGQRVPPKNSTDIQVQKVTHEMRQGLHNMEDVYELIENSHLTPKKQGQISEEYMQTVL
Summary of the method: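 Using 15 concentrations per compound in triplicate, cAMP production was monitored in TSHR-HEK293 cells after 30 min compound incubation at RT; HTRF reagents followed, with fluorescence intensity recorded after 1 h.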

[11] = qHTS assay to identify small molecule antagonists of the estrogen related receptor signaling pathway with the pleiotropic PPARgamma coactivator (PGC) from Tox21 10K library (AID 1224841; call rule not given here; also: series mostly up to about 92 µM; actives are mostly falling curves and most rising ones were filed inactive; nearly all actives have a fitted effect of over 50% in size)
Summary of the method: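 Cells stably carrying the PGC/ERR reporter, seeded at 2,000 per well, received pin-transferred compounds 6 h post-plating. Exposure lasted 18 h at 37 C. Signal: One-Glo luminescence.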

[12] = qHTS assay to identify small molecule agonists of the estrogen related receptor signaling pathway with the pleiotropic PPARgamma coactivator (PGC) from Tox21 10K library (AID 1224842); also: nearly all actives have a fitted effect of over 15% in size
Summary of the method: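 PGC/ERR reporter cells (NTP line) were seeded 2,000 per well, rested 6 h at 37 C/5% CO2, then pin-dosed with compounds in DMSO for 18 h at 37 C; luciferase read by One-Glo luminescence after 30 min at room temperature.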

[13] = qHTS assay to identify small molecule antagonists of the retinoic acid receptor (RAR) signaling pathway (AID 1159552; also: nearly all actives have a fitted effect of over 50% in size)
Summary of the method: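 Readout: luciferase luminescence, 30 min post-reagent at RT. Setup: C3RL4 RARE reporter cells, compounds plus retinol 1 uM final, 6 hr incubation at 37 C and 5% CO2.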

[14] = qHTS assay to identify small molecule agonists of the retinoic acid receptor (RAR) signaling pathway (AID 1159553)
Summary of the method: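 Quantitative high-throughput format: the Tox21 10K library was tested on C3RL4 RARE-luciferase cells for 6 hr at 37 C and 5% CO2, with luminescence measured after a 30 min room-temperature reagent step.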
% is scaled to controls: 0 for no effect and ±100 for the full control effect.

CC(C)C(=O)OC(=O)C(C)C
inactive: Potency [1] | outcome [2] | Potency [3] | Potency [4] | outcome [5] | outcome [6] | Potency [7] | Potency [8] | outcome [9] | Potency [10]

CCOC(=O)c1ccccc1
inactive: Potency [1] | outcome [2] | Potency [3] | Potency [4] | outcome [5] | outcome [6] | outcome [9] | Potency [11] | Potency [12]

NCCCC[C@H](N[C@@H](CCc1ccccc1)C(=O)O)C(=O)N1CCC[C@H]1C(=O)O
inactive: Potency [1] | outcome [2] | Potency [3] | Potency [4] | outcome [5] | outcome [6] | Potency [7] | outcome [9]

O=C(O)CCSCCC(=O)O
inactive: Potency [1] | outcome [2] | Potency [3] | Potency [4] | outcome [5] | outcome [6] | Potency [7] | Potency [8] | outcome [9] | Potency [10]

CO[C@@]1(NC(=O)CSC[C@@H](N)C(=O)O)C(=O)N2C(C(=O)O)=C(CSc3nnnn3C)CS[C@@H]21
inactive: Potency [1] | outcome [2] | Potency [3] | Potency [4] | outcome [5] | outcome [6] | outcome [9] | Potency [11] | Potency [12] | Potency [10]

CCOc1c(N2CCOCC2)cnn(C)c1=O
inactive: Potency [1] | outcome [2] | Potency [3] | Potency [4] | outcome [5] | outcome [6] | outcome [9]

CCOC(=O)C(=O)CCCCCCl
inactive: Potency [1] | outcome [2] | Potency [3] | Potency [4] | outcome [5] | outcome [6] | Potency [7] | Potency [8] | outcome [9] | Potency [10]

O=C(O)CNC(=O)c1ccccc1
inactive: Potency [1] | outcome [2] | Potency [3] | Potency [4] | outcome [5] | outcome [6] | outcome [9] | Potency [10]

CC(=O)c1ccc2ccccc2c1
inactive: Potency [1] | outcome [2] | Potency [3] | outcome [5] | outcome [6] | Potency [7] | Potency [8] | outcome [9]

COc1cc(C)nc(-n2nc(C)cc2OC)n1
inactive: Potency [1] | outcome [2] | Potency [3] | Potency [4] | outcome [5] | outcome [6] | Potency [8] | outcome [9] | Potency [11] | Potency [12] | Potency [10]

CNCCO
inactive: Potency [1] | outcome [2] | Potency [3] | Potency [4] | outcome [5] | outcome [6] | outcome [9]

CCCC(=O)O[C@]1(C(=O)CC)CC[C@H]2[C@@H]3CCC4=CC(=O)CC[C@]4(C)[C@H]3[C@@H](O)C[C@@]21C
inactive: Potency [1] | outcome [2] | Potency [3] | Potency [4] | outcome [5] | outcome [6] | outcome [9]

Cc1ccnc(NS(=O)(=O)c2ccc(N)cc2)n1
inactive: Potency [1] | outcome [2] | Potency [3] | Potency [4] | outcome [6] | outcome [9] | Potency [11] | Potency [12]

CCC(=O)OCc1ccccc1
inactive: Potency [1] | outcome [2] | Potency [3] | Potency [4] | outcome [5] | outcome [6] | outcome [9]

CC(=O)NC(=O)c1ccccc1O
inactive: Potency [1] | outcome [2] | Potency [3] | Potency [4] | outcome [5] | outcome [6] | outcome [9]

O=[N+]([O-])c1cncn1CCN1CCOCC1
inactive: Potency [1] | outcome [2] | Potency [3] | Potency [4] | outcome [5] | outcome [6] | Potency [8] | outcome [9] | Potency [10]

CCCCCCCCCCCCCCC(=O)O
inactive: Potency [1] | outcome [2] | Potency [3] | outcome [5] | outcome [6] | Potency [7] | Potency [8] | outcome [9] | Potency [10]

CCOCC(C)O (stereo unspecified)
inactive: Potency [1] | outcome [2] | Potency [3] | Potency [4] | outcome [5] | outcome [6] | outcome [9] | Potency [11] | Potency [12] | Potency [10]

CCO[Si](OCC)(OCC)c1ccccc1
inactive: Potency [1] | outcome [2] | Potency [3] | Potency [4] | outcome [5] | outcome [6] | outcome [9] | Potency [11] | Potency [12] | Potency [10]

CCOc1ccccc1OCC
inactive: Potency [1] | outcome [2] | Potency [3] | Potency [4] | outcome [5] | outcome [6] | outcome [9] | Potency [11] | Potency [12]

CC(=O)N1C[C@H](O)C[C@H]1C(=O)O
inactive: Potency [1] | outcome [2] | Potency [3] | Potency [4] | outcome [5] | outcome [6] | Potency [7] | Potency [8] | outcome [9] | Potency [10]

c1coc(CNc2ncnc3nc[nH]c23)c1
inactive: Potency [1] | outcome [2] | Potency [3] | Potency [4] | outcome [9] | Potency [10]

CCNS(=O)(=O)c1ccc(C)cc1
inactive: Potency [1] | Potency [13] | Potency [14] | Potency [3] | Potency [4] | outcome [5] | outcome [6] | outcome [9]

O=C(O)CNC(=O)c1ccc(CO)o1
inactive: Potency [1] | outcome [2] | Potency [3] | Potency [4] | outcome [5] | outcome [6] | outcome [9]

CC(C)C[C@@H](N)C(=O)O
inactive: activity change, negative = cytotoxicity [1] 4.29% [at 15.8 µM] | activity change, negative = cytotoxicity [2] 3.59% [at 19 µM] | viability change, negative = cytotoxic [3] 1.15% [at 19 µM] | activity change, negative = inhibition [4] -3.09% [at 23.6 µM] | viability change, negative = cytotoxic [5] 3.64% [at 19 µM] | activity change, negative = cytotoxicity [6] 0.137% [at 19 µM] | activity, negative = inhibition [7] 4.78% [at 19 µM] | viability change, negative = cytotoxic [9] -8.03% [at 19 µM] | activity, negative = inhibition [11] 0.755% [at 19 µM] | activation [12] -0.0839% [at 19 µM] | activation [10] -1.78% [at 19 µM]

CCC(C)(CCCC(C)C)OC(C)=O (stereo unspecified)
inactive: Potency [1] | outcome [2] | Potency [3] | Potency [4] | outcome [5] | outcome [6] | Potency [7] | Potency [8] | outcome [9] | Potency [10]
